# Tests used:
# Experiment in all cases: DAPPL (digital affinity profiling via proximity ligation, sequencing); 10 mM Tris-HCl pH 7.5, 50 mM NaCl, 1 mM DTT, 4% glycerol, room temperature, 30 min; GST-TFs on glutathione beads, 16-mer random dsDNA library, 0.1% formaldehyde crosslink after washing; high values mean tight binding
# Settings in all cases: protein: recombinant; tags: N-terminal GST; dsDNA, one strand shown
# ELK1 = biological target: T1, ELK1 (Homo sapiens, UniProt P19419 1-428)
# T1 sequence: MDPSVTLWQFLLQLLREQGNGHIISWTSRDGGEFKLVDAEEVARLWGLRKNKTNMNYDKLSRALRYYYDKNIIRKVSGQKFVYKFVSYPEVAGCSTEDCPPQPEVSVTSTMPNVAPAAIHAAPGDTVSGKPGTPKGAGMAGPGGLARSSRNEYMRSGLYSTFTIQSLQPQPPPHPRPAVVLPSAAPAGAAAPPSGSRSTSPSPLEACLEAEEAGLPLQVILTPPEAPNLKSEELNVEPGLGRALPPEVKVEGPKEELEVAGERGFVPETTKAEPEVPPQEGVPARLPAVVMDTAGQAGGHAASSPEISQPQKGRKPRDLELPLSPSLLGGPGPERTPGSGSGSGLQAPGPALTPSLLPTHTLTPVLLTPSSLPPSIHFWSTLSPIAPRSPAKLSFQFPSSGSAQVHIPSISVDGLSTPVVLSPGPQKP
# In short: (§1)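 A tag-only sample was pooled with DNA-barcoded human transcription factors that had been expressed in yeast as GST fusions and captured on glutathione beads. The pools were incubated for 30 min at room temperature with 200 nmole of a random double-stranded 16-mer DNA library in Tris/NaCl/DTT/glycerol buffer, then washed, crosslinked with 0.1% formaldehyde, proximity-ligated (BsaI/T4 ligase, 1 h, 37 °C), PCR-amplified and sequenced on an Illumina NextSeq500. Binding signal is each hexamer's read frequency for a factor divided by its frequency for the tag-only sample.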
# GABPA = biological target: T2, GABPA (Homo sapiens, UniProt Q06546 1-454)
# T2 sequence: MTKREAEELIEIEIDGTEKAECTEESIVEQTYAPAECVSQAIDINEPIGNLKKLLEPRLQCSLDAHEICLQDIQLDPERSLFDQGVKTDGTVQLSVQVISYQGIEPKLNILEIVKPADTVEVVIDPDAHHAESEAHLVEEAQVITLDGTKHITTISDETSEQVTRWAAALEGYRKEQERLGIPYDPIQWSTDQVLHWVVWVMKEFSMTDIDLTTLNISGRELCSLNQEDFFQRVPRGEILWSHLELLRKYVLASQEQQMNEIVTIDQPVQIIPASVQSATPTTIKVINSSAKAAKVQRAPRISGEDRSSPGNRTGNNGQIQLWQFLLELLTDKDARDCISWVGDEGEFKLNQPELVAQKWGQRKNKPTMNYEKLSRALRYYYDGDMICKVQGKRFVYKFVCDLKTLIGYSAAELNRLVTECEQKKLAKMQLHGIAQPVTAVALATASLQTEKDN
# In short: as §1
# ERG = biological target: T3, ERG (Homo sapiens, UniProt P11308 1-479)
# T3 sequence: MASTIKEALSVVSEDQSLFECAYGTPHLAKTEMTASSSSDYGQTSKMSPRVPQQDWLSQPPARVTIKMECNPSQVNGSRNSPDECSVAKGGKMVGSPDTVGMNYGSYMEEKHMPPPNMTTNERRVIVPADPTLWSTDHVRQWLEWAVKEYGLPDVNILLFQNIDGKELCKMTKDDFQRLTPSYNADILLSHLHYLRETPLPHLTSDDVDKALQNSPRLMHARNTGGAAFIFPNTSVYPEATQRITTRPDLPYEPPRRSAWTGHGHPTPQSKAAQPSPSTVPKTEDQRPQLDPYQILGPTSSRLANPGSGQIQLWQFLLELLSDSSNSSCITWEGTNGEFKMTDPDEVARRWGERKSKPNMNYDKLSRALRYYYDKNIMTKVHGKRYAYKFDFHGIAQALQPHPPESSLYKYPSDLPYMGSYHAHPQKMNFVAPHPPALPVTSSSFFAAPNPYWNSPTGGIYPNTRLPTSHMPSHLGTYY
# In short: as §1
# ELF1 = ELF1 (Homo sapiens, UniProt P32519 1-619)
# In short: as §1
# EHF = biological target: T4, EHF (Homo sapiens, UniProt Q9NZC4 1-300)
# T4 sequence: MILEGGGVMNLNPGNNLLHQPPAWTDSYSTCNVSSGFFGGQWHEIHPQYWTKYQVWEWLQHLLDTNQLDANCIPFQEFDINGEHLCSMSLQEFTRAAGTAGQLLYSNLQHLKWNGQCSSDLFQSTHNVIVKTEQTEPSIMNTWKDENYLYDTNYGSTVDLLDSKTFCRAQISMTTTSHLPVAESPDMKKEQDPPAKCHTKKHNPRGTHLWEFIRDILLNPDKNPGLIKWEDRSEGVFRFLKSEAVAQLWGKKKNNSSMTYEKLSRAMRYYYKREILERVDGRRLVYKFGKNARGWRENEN
# In short: as §1
# SPIB = SPIB (Homo sapiens, UniProt Q01892 1-262)
# In short: as §1
# FEV = biological target: T5, FEV (Homo sapiens, UniProt Q99581 1-238)
# T5 sequence: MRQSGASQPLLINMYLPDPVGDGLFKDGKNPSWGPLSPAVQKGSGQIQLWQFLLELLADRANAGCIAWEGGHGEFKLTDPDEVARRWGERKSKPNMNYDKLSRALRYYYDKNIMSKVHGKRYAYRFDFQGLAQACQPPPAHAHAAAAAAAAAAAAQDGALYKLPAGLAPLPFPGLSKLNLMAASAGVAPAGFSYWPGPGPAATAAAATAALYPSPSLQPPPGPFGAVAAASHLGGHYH
# In short: as §1
# ETV5 = ETV5 (Homo sapiens, UniProt P41161 1-510)
# In short: as §1
# ELF4 = ELF4 (Homo sapiens, UniProt Q99607 1-663)
# In short: as §1
# ELK4 = biological target: T6, ELK4 (Homo sapiens, UniProt P28324-2 1-405)
# T6 sequence: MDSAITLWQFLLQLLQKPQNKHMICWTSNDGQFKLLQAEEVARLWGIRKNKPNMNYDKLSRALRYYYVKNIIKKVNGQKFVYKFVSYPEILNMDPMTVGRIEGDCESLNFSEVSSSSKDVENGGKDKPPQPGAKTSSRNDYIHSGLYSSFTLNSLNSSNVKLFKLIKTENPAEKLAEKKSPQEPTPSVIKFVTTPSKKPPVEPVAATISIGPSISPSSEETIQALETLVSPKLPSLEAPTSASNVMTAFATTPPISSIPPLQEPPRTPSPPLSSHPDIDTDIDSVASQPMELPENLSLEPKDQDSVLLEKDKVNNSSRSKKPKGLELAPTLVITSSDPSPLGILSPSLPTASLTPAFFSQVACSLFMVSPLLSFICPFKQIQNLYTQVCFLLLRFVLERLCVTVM
# In short: as §1
# Sequence of ELF4 (Q99607 whole entry): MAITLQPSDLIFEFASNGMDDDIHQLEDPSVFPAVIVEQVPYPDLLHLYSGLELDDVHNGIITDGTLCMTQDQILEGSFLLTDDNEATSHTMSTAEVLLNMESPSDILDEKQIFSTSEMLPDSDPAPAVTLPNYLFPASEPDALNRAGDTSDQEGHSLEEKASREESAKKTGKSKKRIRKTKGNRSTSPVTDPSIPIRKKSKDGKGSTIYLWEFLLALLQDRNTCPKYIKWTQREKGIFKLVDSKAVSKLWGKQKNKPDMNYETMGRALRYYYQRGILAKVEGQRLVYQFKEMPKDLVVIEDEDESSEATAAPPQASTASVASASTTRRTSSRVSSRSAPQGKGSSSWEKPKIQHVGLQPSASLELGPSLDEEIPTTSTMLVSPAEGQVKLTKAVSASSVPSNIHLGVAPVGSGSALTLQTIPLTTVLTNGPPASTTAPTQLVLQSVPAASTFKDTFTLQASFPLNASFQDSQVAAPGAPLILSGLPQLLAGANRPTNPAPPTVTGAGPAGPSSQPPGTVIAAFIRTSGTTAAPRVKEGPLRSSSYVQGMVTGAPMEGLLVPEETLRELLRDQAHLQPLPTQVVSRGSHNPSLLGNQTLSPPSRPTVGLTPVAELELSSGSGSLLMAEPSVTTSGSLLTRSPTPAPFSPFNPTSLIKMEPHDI
# Sequence of ETV5 (P41161 whole entry): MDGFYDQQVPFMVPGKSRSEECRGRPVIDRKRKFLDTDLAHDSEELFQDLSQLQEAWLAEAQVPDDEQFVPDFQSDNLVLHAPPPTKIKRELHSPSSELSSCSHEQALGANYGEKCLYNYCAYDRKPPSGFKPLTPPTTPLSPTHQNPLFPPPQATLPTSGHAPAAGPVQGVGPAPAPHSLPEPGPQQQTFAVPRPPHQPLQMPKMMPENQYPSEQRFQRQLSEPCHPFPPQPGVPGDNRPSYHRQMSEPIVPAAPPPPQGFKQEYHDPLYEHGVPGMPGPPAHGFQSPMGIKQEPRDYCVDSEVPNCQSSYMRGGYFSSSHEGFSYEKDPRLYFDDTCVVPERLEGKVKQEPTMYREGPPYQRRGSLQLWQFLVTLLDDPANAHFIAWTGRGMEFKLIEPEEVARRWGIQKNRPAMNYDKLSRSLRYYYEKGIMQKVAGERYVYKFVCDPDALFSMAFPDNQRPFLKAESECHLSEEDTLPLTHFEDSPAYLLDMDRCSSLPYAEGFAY
# Sequence of ELF1 (P32519 whole entry): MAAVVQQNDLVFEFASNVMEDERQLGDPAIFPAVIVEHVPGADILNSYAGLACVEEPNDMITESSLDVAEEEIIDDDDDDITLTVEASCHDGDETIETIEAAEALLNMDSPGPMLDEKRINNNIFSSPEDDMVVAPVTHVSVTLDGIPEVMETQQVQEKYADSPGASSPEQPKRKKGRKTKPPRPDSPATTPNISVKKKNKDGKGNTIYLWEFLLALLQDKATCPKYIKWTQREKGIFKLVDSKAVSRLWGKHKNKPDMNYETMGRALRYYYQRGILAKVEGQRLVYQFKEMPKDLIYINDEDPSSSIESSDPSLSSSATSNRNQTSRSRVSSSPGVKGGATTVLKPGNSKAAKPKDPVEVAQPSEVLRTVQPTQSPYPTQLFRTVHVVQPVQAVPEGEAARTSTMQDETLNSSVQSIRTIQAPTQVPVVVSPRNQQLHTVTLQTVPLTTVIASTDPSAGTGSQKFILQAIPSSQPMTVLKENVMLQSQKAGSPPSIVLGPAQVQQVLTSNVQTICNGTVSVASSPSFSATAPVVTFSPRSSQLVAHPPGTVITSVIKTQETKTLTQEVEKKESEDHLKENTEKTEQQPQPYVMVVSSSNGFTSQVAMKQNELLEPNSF
# Sequence of SPIB (Q01892 whole entry): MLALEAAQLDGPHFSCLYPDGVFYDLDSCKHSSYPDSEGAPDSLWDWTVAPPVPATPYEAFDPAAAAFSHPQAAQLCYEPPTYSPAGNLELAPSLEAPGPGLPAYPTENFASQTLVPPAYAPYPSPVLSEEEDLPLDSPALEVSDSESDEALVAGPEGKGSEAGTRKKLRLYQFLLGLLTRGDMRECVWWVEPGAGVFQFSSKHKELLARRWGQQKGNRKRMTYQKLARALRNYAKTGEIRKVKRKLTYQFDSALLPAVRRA
sequence,measurement,setting,value
CGTAAA,binding signal,ELK1,"1.12 fold enrichment (6-mer frequency, TF over GST control)"
same,binding signal,GABPA,"1.23 fold enrichment (6-mer frequency, TF over GST control)"
same,binding signal,ERG,"1.13 fold enrichment (6-mer frequency, TF over GST control)"
same,binding signal,ELF1,"1.07 fold enrichment (6-mer frequency, TF over GST control)"
same,binding signal,EHF,"1.13 fold enrichment (6-mer frequency, TF over GST control)"
same,binding signal,SPIB,"1.08 fold enrichment (6-mer frequency, TF over GST control)"
same,binding signal,FEV,"1.04 fold enrichment (6-mer frequency, TF over GST control)"
same,binding signal,ETV5,"1.14 fold enrichment (6-mer frequency, TF over GST control)"
same,binding signal,ELF4,"1.11 fold enrichment (6-mer frequency, TF over GST control)"
same,binding signal,ELK4,"1.05 fold enrichment (6-mer frequency, TF over GST control)"
